# Results: PubChem BioAssay (NCI)
# The panel holds about 79,000 compounds, 15% with a hit somewhere; the sample as a whole holds those more often. Activity calls are given as the source filed them. Cut-off read from the data, not from the text of the source: active = growth inhibition above about 70%; inactive = the rest.
# Experiment: NCI Yeast Anticancer Drug Screen. Data for the sgs1 mgt1 strain (AID 161);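 note: 0% = growth of cultures given vehicle only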
# Settings: S. cerevisiae sgs1 mgt1 strain, at 50.0 µM (retest, dose inferred, filed as 5.0), active compounds read high
# How it was run: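 Test agents were incubated with a DNA-repair-mutant yeast strain. Growth was then read and compared against vehicle-treated controls.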
row,SMILES,growth inhibition
1,C1=NC2c3ccccc3Cc3cccc1c32 (stereo not drawn),97% (active)
2,COc1ccc2c(c1)CN([C@@H](C)[C@H]1CC[C@H]3[C@@H]4CC[C@H]5C[C@@H](O)CC[C@]5(C)[C@H]4CC[C@]13C)CO2,100% (active)
3,Cc1c(N)nc(C(CC(N)=O)NCC(N)C(N)=O)nc1C(=O)NC(C(=O)NC(C)C(O)C(C)C(=O)NC(C(=O)NCCc1nc(-c2nc(C(=O)NCCCNCCCc3ccccn3)cs2)cs1)C(C)O)C(OC1OC(CO)C(O)C(O)C1OC1OC(CO)C(O)C(OC(N)=O)C1O)c1cnc[nH]1 (stereo not drawn),99% (active)
4,COc1cc2c(cc1O)-c1c(cnn1-c1ccccc1)CCC2,88% (active)
5,CN(C)CC(CN(C)C)C(=O)c1ccc(Oc2ccc(Cl)cc2)cc1,99% (active)
6,N#CCCN(CCC#N)Cc1c(O)c(O)c(CN(CCC#N)CCC#N)c2ccccc12,46% (inactive)
7,Cc1cc2c(c([N+](=O)[O-])c1C)C(=O)C(Br)=C(N)C2=O,17% (inactive)
8,O=C(O)CSC(=S)N1CCCC1,4% (inactive)
9,CNC1=C2NC(=O)/C(C)=C\C=C\C(C)C(O)C(C)C(O)C(C)C(OC(C)=O)C(C)C(OC)/C=C/OC3(C)Oc4c(C)c(O)c(c(c4C3=O)C1=O)C2=O (stereo not drawn),55% (inactive)
10,O=c1c(Cl)nsnc1Cl,100% (active)
11,CC(NC(=O)OCc1ccccc1)C(=O)NNc1ccccc1Cl (stereo not drawn),99% (active)
12,O=C(OCc1ccccc1CN1CCOCC1)c1cccc(Br)c1,82% (active)
13,OC(COc1ccc(Cl)cc1)COc1ccc(Cl)cc1,86% (active)
14,Cc1c(-c2ccc(C(=N)N)cc2)oc(-c2ccc(C(=N)N)cc2)c1C,99% (active)
15,COC(=O)[C@@]12OC[C@]34[C@H]([C@@H](O)[C@@H]1O)[C@@]1(C)CC(=O)C(O)=C(C)[C@@H]1C[C@H]3OC(=O)[C@H](OC(=O)C(Cc1ccccc1)NC(=O)OC(C)(C)C)[C@@H]24 (stereo partly drawn),82% (active)
16,CCCCCCCCCCCCCCCC(=O)NCC[N+](C)(CC)CC,30% (inactive)
17,Oc1ccc(CCCCCc2ccc(O)cc2)cc1,100% (active)
18,NN(Cc1ccccc1)c1ccccc1,100% (active)
19,CCOC(=O)c1[nH]cc(C)c1-c1ccc2c(-c3ccccc3)nc3ccccc3n12,70% (active)
20,COC(=O)c1cn(NS(=O)(=O)c2ccc(OC)cc2)cc1C(=O)OC,14% (inactive)

row,SMILES,growth inhibition
1,CN(C)c1cc2c(cc1[N+](=O)[O-])-c1ccccc1C2O (stereo not drawn),57% (inactive)
2,CN(C)CCOc1cc2c(c3ccccc13)-c1ccccc1C2O (stereo not drawn),69% (inactive)
3,BrC(Br)([P+](c1ccccc1)(c1ccccc1)c1ccccc1)[P+](c1ccccc1)(c1ccccc1)c1ccccc1,61% (inactive)
4,CCOCCNc1ncnc2c1cnn2C,-6% (inactive)
5,C[C@H](CCC1=NCCN1)[C@H]1CC[C@H]2[C@@H]3CC[C@@H]4C[C@H](O)CC[C@]4(C)[C@H]3C[C@H](O)[C@]12C,99% (active)
6,CCOC(=O)C1=C(c2ccccc2)N(C)c2ccccc2S1,64% (inactive)
7,C(=P(c1ccccc1)(c1ccccc1)c1ccccc1)[P+](c1ccccc1)(c1ccccc1)c1ccccc1.[Br][Cu][Br],99% (active)
8,COc1ccc(N(C)Sc2ccccc2)cc1,24% (inactive)
9,COc1ccc(Cc2c(-c3ccc(C)cc3)n[nH]c(=O)c2C2C(=O)N(c3ccccc3)N=C2c2ccccc2)cc1 (stereo not drawn),97% (active)
10,N#CSC#CCCC#CSC#N,100% (active)
11,c1ccc2c(c1)OCC(CNCCNCC1COc3ccccc3O1)O2 (stereo not drawn),86% (active)
12,CC(C)(C)OC(=O)N[C@H]1CC2(C=C(Cl)C(=O)C(Cl)=C2)OC1=O,90% (active)
13,c1ccc([P+](c2ccccc2)(c2ccccc2)C2CCCC2)cc1,40% (inactive)
14,COc1ccc2nc(-c3ccc(Cl)cc3)[nH]c2c1,90% (active)
15,CC[C@H](CC[C@@H](C)C1CC[C@H]2[C@@H]3CCC4=CC(=O)CC[C@]4(C)[C@H]3CC[C@]12C)C(C)C (stereo partly drawn),68% (inactive)
16,CCOC(=O)N/N=C/c1ccc(N(C)CCC#N)cc1,4% (inactive)
17,CC(Br)C(=O)c1ccc2cc(Cl)c3ccccc3c2c1 (stereo not drawn),99% (active)
18,Cc1ccc(-n2cc(-c3ccc(Cl)cc3)c3c(NN)ncnc32)cc1,61% (inactive)
19,O=C1c2ccccc2C(=O)c2c1ccc(C(=O)O)c2-c1ccc2ccccc2c1,98% (active)

# Same assay, conditions: S. cerevisiae sgs1 mgt1 strain, at 50.0 µM, active compounds read high
row,SMILES,growth inhibition
1,C1=NC2c3ccccc3Cc3cccc1c32 (stereo not drawn),95.3% (active)
2,COc1ccc2c(c1)CN([C@@H](C)[C@H]1CC[C@H]3[C@@H]4CC[C@H]5C[C@@H](O)CC[C@]5(C)[C@H]4CC[C@]13C)CO2,99.2% (active)
3,Cc1c(N)nc(C(CC(N)=O)NCC(N)C(N)=O)nc1C(=O)NC(C(=O)NC(C)C(O)C(C)C(=O)NC(C(=O)NCCc1nc(-c2nc(C(=O)NCCCNCCCc3ccccn3)cs2)cs1)C(C)O)C(OC1OC(CO)C(O)C(O)C1OC1OC(CO)C(O)C(OC(N)=O)C1O)c1cnc[nH]1 (stereo not drawn),93.7% (active)
4,COc1cc2c(cc1O)-c1c(cnn1-c1ccccc1)CCC2,97.4% (active)
5,CN(C)CC(CN(C)C)C(=O)c1ccc(Oc2ccc(Cl)cc2)cc1,50.9% (inactive)
6,N#CCCN(CCC#N)Cc1c(O)c(O)c(CN(CCC#N)CCC#N)c2ccccc12,59.2% (inactive)
7,Cc1cc2c(c([N+](=O)[O-])c1C)C(=O)C(Br)=C(N)C2=O,98.8% (active)
8,O=C(O)CSC(=S)N1CCCC1,-14.5% (inactive)
9,CNC1=C2NC(=O)/C(C)=C\C=C\C(C)C(O)C(C)C(O)C(C)C(OC(C)=O)C(C)C(OC)/C=C/OC3(C)Oc4c(C)c(O)c(c(c4C3=O)C1=O)C2=O (stereo not drawn),45.7% (inactive)
10,O=c1c(Cl)nsnc1Cl,99.6% (active)
11,CC(NC(=O)OCc1ccccc1)C(=O)NNc1ccccc1Cl (stereo not drawn),91.4% (active)
12,O=C(OCc1ccccc1CN1CCOCC1)c1cccc(Br)c1,82.8% (active)
13,OC(COc1ccc(Cl)cc1)COc1ccc(Cl)cc1,99.4% (active)
14,Cc1c(-c2ccc(C(=N)N)cc2)oc(-c2ccc(C(=N)N)cc2)c1C,88.1% (active)
15,COC(=O)[C@@]12OC[C@]34[C@H]([C@@H](O)[C@@H]1O)[C@@]1(C)CC(=O)C(O)=C(C)[C@@H]1C[C@H]3OC(=O)[C@H](OC(=O)C(Cc1ccccc1)NC(=O)OC(C)(C)C)[C@@H]24 (stereo partly drawn),86.8% (active)
16,CCCCCCCCCCCCCCCC(=O)NCC[N+](C)(CC)CC,72.2% (active)
17,Oc1ccc(CCCCCc2ccc(O)cc2)cc1,99.7% (active)
18,NN(Cc1ccccc1)c1ccccc1,91.8% (active)
19,CCOC(=O)c1[nH]cc(C)c1-c1ccc2c(-c3ccccc3)nc3ccccc3n12,60.4% (inactive)
20,COC(=O)c1cn(NS(=O)(=O)c2ccc(OC)cc2)cc1C(=O)OC,29.8% (inactive)

row,SMILES,growth inhibition
1,CN(C)c1cc2c(cc1[N+](=O)[O-])-c1ccccc1C2O (stereo not drawn),56.6% (inactive)
2,CN(C)CCOc1cc2c(c3ccccc13)-c1ccccc1C2O (stereo not drawn),67.8% (inactive)
3,BrC(Br)([P+](c1ccccc1)(c1ccccc1)c1ccccc1)[P+](c1ccccc1)(c1ccccc1)c1ccccc1,27.5% (inactive)
4,CCOCCNc1ncnc2c1cnn2C,13.1% (inactive)
5,C[C@H](CCC1=NCCN1)[C@H]1CC[C@H]2[C@@H]3CC[C@@H]4C[C@H](O)CC[C@]4(C)[C@H]3C[C@H](O)[C@]12C,90.2% (active)
6,CCOC(=O)C1=C(c2ccccc2)N(C)c2ccccc2S1,76.2% (active)
7,C(=P(c1ccccc1)(c1ccccc1)c1ccccc1)[P+](c1ccccc1)(c1ccccc1)c1ccccc1.[Br][Cu][Br],99.2% (active)
8,COc1ccc(N(C)Sc2ccccc2)cc1,67.1% (inactive)
9,COc1ccc(Cc2c(-c3ccc(C)cc3)n[nH]c(=O)c2C2C(=O)N(c3ccccc3)N=C2c2ccccc2)cc1 (stereo not drawn),98.2% (active)
10,N#CSC#CCCC#CSC#N,94.2% (active)
11,c1ccc2c(c1)OCC(CNCCNCC1COc3ccccc3O1)O2 (stereo not drawn),87.5% (active)
12,CC(C)(C)OC(=O)N[C@H]1CC2(C=C(Cl)C(=O)C(Cl)=C2)OC1=O,90.8% (active)
13,c1ccc([P+](c2ccccc2)(c2ccccc2)C2CCCC2)cc1,97.6% (active)
14,COc1ccc2nc(-c3ccc(Cl)cc3)[nH]c2c1,80.5% (active)
15,CC[C@H](CC[C@@H](C)C1CC[C@H]2[C@@H]3CCC4=CC(=O)CC[C@]4(C)[C@H]3CC[C@]12C)C(C)C (stereo partly drawn),76% (active)
16,CCOC(=O)N/N=C/c1ccc(N(C)CCC#N)cc1,55.2% (inactive)
17,CC(Br)C(=O)c1ccc2cc(Cl)c3ccccc3c2c1 (stereo not drawn),46.3% (inactive)
18,Cc1ccc(-n2cc(-c3ccc(Cl)cc3)c3c(NN)ncnc32)cc1,87.5% (active)
19,O=C1c2ccccc2C(=O)c2c1ccc(C(=O)O)c2-c1ccc2ccccc2c1,97.5% (active)
